Results filed as inconclusive are left out. Values without a mark were called inactive. Calls of active or inactive are those of the source. Calls follow the shape of the dose curve; as a rule, active = well fitted inhibition curve with a large enough effect; inconclusive = small, poorly fitted or top-dose-only effect; inactive = flat fitted curve, though single readings scatter.

The subject of one experiment is HB3. Kind of experiment: qHTS profiling for inhibitors of Plasmodium falciparum proliferation (AID 504749). Also: potency is read from the fitted curve at half-maximal effect. As to conditions: P. falciparum in erythrocytes, SYBR Green DNA, 72 h; series mostly up to 28.7 µM. The procedure, abridged: (§1)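 Infected RBCs, 0.3% parasitemia/2.5% Hct final; cpd 72 h, 37 C, 5% CO2; lysis buffer with saponin/triton/SYBR Green I, o/n RT dark; FI 485/535; norm. to artemisinin (0.29 uM) and DMSO.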

Another experiment relates to ICS. The experiment is described as above. The following applies: P. falciparum in erythrocytes, SYBR Green DNA, 72 h; series mostly up to 28.7 µM. The method, boiled down:
as §1

The subject of the next experiment is JCK. The experiment is described as above. The following applies: P. falciparum in erythrocytes, SYBR Green DNA, 72 h; series mostly up to 28.7 µM. The procedure, abridged: as §1
The next experiment has as its system N140. The experiment is described as above. The following applies: P. falciparum in erythrocytes, SYBR Green DNA, 72 h; series mostly up to 28.7 µM. The procedure, abridged: as §1
Another experiment relates to P93_24. The experiment is described as above. The following applies: P. falciparum in erythrocytes, SYBR Green DNA, 72 h; series mostly up to 28.7 µM. The procedure, abridged: as §1
Another experiment has as its system P94_40. The experiment is described as above. The following applies: P. falciparum in erythrocytes, SYBR Green DNA, 72 h; series mostly up to 28.7 µM. The procedure, abridged:
as §1

A further experiment has as its system PAD. The description is as above. As to conditions: P. falciparum in erythrocytes, SYBR Green DNA, 72 h; series mostly up to 28.7 µM. The method, boiled down: as §1
The test system of another experiment is PC15. Described as above. The following applies: P. falciparum in erythrocytes, SYBR Green DNA, 72 h; series mostly up to 28.7 µM. The procedure, abridged:
as §1

The next experiment deals with PC26. The description is as above. The following applies: P. falciparum in erythrocytes, SYBR Green DNA, 72 h; series mostly up to 28.7 µM. The procedure, abridged:
as §1

The next experiment concerns PC49. The description is as above. The following applies: P. falciparum in erythrocytes, SYBR Green DNA, 72 h; series mostly up to 28.7 µM. The method, boiled down: as §1
For another experiment, the system named is SC27B. The description is as above. The following applies: P. falciparum in erythrocytes, SYBR Green DNA, 72 h; series mostly up to 28.7 µM. The procedure, abridged: as §1
In the next experiment the test system is TAB109. The experiment is described as above. As to conditions: P. falciparum in erythrocytes, SYBR Green DNA, 72 h; series mostly up to 28.7 µM. The method, boiled down:
as §1

The next experiment relates to TAB113. Described as above. As to conditions: P. falciparum in erythrocytes, SYBR Green DNA, 72 h; series mostly up to 28.7 µM. The procedure, abridged:
as §1

In the next experiment the test system is TAB165. The experiment is described as above. As to conditions: P. falciparum in erythrocytes, SYBR Green DNA, 72 h; series mostly up to 28.7 µM. The method, boiled down:
as §1

The subject of another experiment is W2. The description is as above. As to conditions: P. falciparum in erythrocytes, SYBR Green DNA, 72 h; series mostly up to 28.7 µM. The procedure, abridged:
as §1

The test system of a further experiment is HEK293. Kind of experiment: Cytotoxic Profiling of Annotated Libraries Using Quantitative High-Throughput Screening (AID 1296008). As to max response: % is scaled to controls: 0 for no effect and ±100 for the full control effect. As to conditions: Five cell lines viability, CellTiter-Glo ATP luminescence, 48-72 h; max response: stronger effect = lower value. The procedure, abridged: (§2)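 Cytotoxicity was measured as CellTiter-Glo ATP luminescence, read after 10 min at room temperature. Compound treatment of the cells lasted 48 or 72 hr at 37 degrees Celsius in a qHTS format.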
Background: Cellular ATP, detected with luciferase, serves as a proxy for viable cell number.

For the next experiment, the system named is HaCat. The experiment is described as above. The following applies: Five cell lines viability, CellTiter-Glo ATP luminescence, 48-72 h; max response: stronger effect = lower value. The procedure, abridged:
as §2

In another experiment the test system is KB-3-1. Described as above. The following applies: Five cell lines viability, CellTiter-Glo ATP luminescence, 48-72 h; max response: stronger effect = lower value. The method, boiled down: as §2
In the next experiment the test system is NIH3T3. The experiment is described as above. The following applies: Five cell lines viability, CellTiter-Glo ATP luminescence, 48-72 h; max response: stronger effect = lower value. The procedure, abridged: as §2
The next experiment concerns CRL-7250. The experiment is described as above. The following applies: Five cell lines viability, CellTiter-Glo ATP luminescence, 48-72 h; max response: stronger effect = lower value. The method, boiled down:
as §2
Also: nearly all actives have a fitted effect of over 60% in size.

Turning to `COc1ccc(/C=N/NC(=O)c2ccncc2)cc1OC`, the Potency entry in the experiment with HB3, in the experiment with ICS, in the experiment with JCK, in the experiment on N140, with P93_24 and in the experiment on P94_40 was “inactive” each time. For the same molecule, the Potency entry in the experiment on PAD, with PC15, with PC26, with PC49, in the experiment with SC27B and in the experiment on TAB109 was “inactive” each time. The Potency entry with TAB113, in the experiment with TAB165 and in the experiment on W2 was “inactive” in each case. The max response was -3.6% in the experiment on HEK293, 0.981% with KB-3-1 and -0.709% in the experiment with NIH3T3. For the same molecule, the call in the experiment on HaCat was inactive.

With `OCCOCCN1CCN(C2=Nc3ccccc3Sc3ccccc32)CC1`, the Potency result with HB3, in the experiment on JCK, in the experiment with N140, in the experiment with P93_24, with P94_40 and in the experiment on PAD was “inactive” in each case. Also, the Potency result in the experiment on PC15, in the experiment with PC49, in the experiment on SC27B, in the experiment on TAB109, in the experiment on TAB113 and with TAB165 was “inactive” in each case. For the same molecule, the Potency in the experiment with W2 is 4.26 µM (active). In addition, the max response is -6.31% with CRL-7250 and -7.78% in the experiment with NIH3T3. The call with HaCat was inactive.

With `Cc1cc(CC(=O)O)c(C)n1-c1ccc(Cl)cc1`, the Potency entry in the experiment with HB3, in the experiment on JCK, in the experiment on PC15 and in the experiment with TAB109 was “inactive” each time. Besides, the Potency in the experiment with ICS was 8.91 µM (active); with TAB165, 14.1 µM (active); in the experiment on W2 it was 8.49 µM (active). The molecule was classed as inactive in the experiment on CRL-7250, in the experiment with HaCat and in the experiment with NIH3T3. The max response in the experiment with KB-3-1 is -2.45%.

For the molecule `CC[N+](C)(CC)CCOC(=O)C(O)(c1ccccc1)C1CCCCC1` (stereo not drawn), the Potency entry in the experiment with JCK, with N140, in the experiment with P94_40, in the experiment on PAD, in the experiment on PC15 and in the experiment with PC26 was “inactive” throughout. In addition, the Potency entry in the experiment with PC49, with SC27B, in the experiment with TAB109, in the experiment on TAB113 and in the experiment with TAB165 was “inactive” throughout. The max response is -11.2% with CRL-7250, 5.15% with KB-3-1 and -5.74% in the experiment with NIH3T3. Also, in the experiment on HaCat, the molecule was called inactive.

Take `CC(C)=CCOc1ccc(/C=C/C(=O)c2ccc(OCC=C(C)C)cc2OCC(=O)O)cc1`: the Potency result in the experiment with HB3, with JCK, in the experiment on N140, with P93_24, with P94_40 and with PAD was “inactive” in each case. Moreover, the Potency entry in the experiment on PC15, in the experiment on PC49, in the experiment on SC27B, in the experiment on TAB109, with TAB113 and in the experiment on TAB165 was “inactive” throughout. Besides, the values for the max response with CRL-7250 and with KB-3-1 were -15.2% and 1.11%, respectively. In addition, the result in the experiment on HaCat and in the experiment with NIH3T3 was inactive.

Regarding `CC(C)[C@@H]1CC[C@@H](C)CC1=O`, the max response was -11.3% with HEK293, -7.81% with KB-3-1 and 4.81% with NIH3T3. In the experiment with HaCat, the molecule was called inactive.

As for `CC1CCc2c(N3CCC(O)CC3)c(F)cc3c(=O)c(C(=O)O)cn1c23` (stereo not drawn), the Potency result with HB3, in the experiment with JCK, in the experiment on PAD, in the experiment on PC15, in the experiment with PC26 and in the experiment on PC49 was “inactive” each time. Besides, the max response was -8.92% in the experiment with CRL-7250, -5.2% in the experiment with HaCat, 15% in the experiment with KB-3-1 and -20% with NIH3T3.

Regarding `CC(=O)OCC(=O)[C@H]1CC[C@H]2[C@@H]3CCC4=CC(=O)CC[C@]4(C)[C@H]3CC[C@]12C`, the Potency entry in the experiment on HB3, in the experiment with JCK, with N140, with P93_24, in the experiment with P94_40 and with PAD was “inactive” in each case. The Potency result in the experiment with PC15, in the experiment on PC26, in the experiment with PC49, with SC27B, in the experiment on TAB109 and in the experiment with TAB113 was “inactive” throughout. The Potency result in the experiment with TAB165 was “inactive”. The max response was 1.7% in the experiment with CRL-7250, -19.8% in the experiment on KB-3-1 and 0.692% with NIH3T3. Further, the molecule was called inactive in the experiment with HaCat.

Values taken from PubChem BioAssay (NCATS).
